# Measured values taken from PubChem BioAssay (NCI).
# Where “and” joins values, the source holds several entries; their conditions need not be identical. Identical values can stand only once. About 83,000 compounds went through this panel and 20% of them were active in at least one assay; those are over-represented in the sample as a whole.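 Results are percent growth after 48 hours of single-concentration exposure. 100 means growth as in untreated cells, lower positive values show inhibition; negative values down to -100 show cell death.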 Values without a mark were called inactive. Calls of active or inactive are those of the source. The calls were made as follows: active = growth percent below 10; inactive = the rest.
# How the values were obtained:
# Test in all cases: NCI-60 one-dose screen, 48 h (100 = growth as untreated, 0 = no growth, -100 = all killed)
# Settings in all cases: 10 µM unless noted
# T-47D breast = tested on: T-47D breast
# BT-549 breast = tested on: BT-549 breast
# MDA-MB-435 melanoma = tested on: MDA-MB-435 melanoma
# SW-620 colon = tested on: SW-620 colon
# MCF7 breast = tested on: MCF7 breast
# HCT-116 colon = tested on: HCT-116 colon
# HCC-2998 colon = tested on: HCC-2998 colon
# KM12 colon = tested on: KM12 colon
# MDA-MB-468 breast = tested on: MDA-MB-468 breast
SMILES,growth (T-47D breast),growth (BT-549 breast),growth (MDA-MB-435 melanoma),growth (SW-620 colon),growth (MCF7 breast),growth (HCT-116 colon),growth (HCC-2998 colon),growth (KM12 colon),growth (MDA-MB-468 breast)
CCCCCCCCc1ccc(C(=O)Nc2ccc(C)cc2C(=O)O)cc1,94%,104%,104%,103%,85.2%,75.5%,106%,50.3%,70.5%
CCCSc1nnc(-c2c(C)nc3sccn23)o1,21.2%,109%,105%,104%,23%,95.7%,105%,96.2%,-22.9% (active)
CC(C)(C)c1ccc(OCc2nc3ccccc3n2-c2cccc(N)c2)cc1,32.3% and 99.1%,73.6% and 115%,70.5% and 102%,77% and 116%,32% and 92.1%,56.8% and 104%,81.9% and 107%,54.5% and 105%,69% and 96.4%
CC1=C(C(=O)OC(C)C)C(c2ccc(O)cc2)NC(=O)N1 (configuration not stated),101%,96.1%,99.9%,103%,98.6%,97.1%,111%,111%,103%
CCCCCCCCc1cccc(CC(=O)Nc2ccc(C)cc2C(=O)O)c1,65.6% [25 µM],73.6% [25 µM],54.9% [25 µM],51.2% [25 µM],36.7% [25 µM],28.1% [25 µM],69.4% [25 µM],45.8% [25 µM],73% [25 µM]
COC(=O)CSC1=C(C)C(=O)C(OC)=C(OC)C1=O,36.2%,79%,89.2%,84.5%,86.6%,29.6%,120%,93.5%,52%
O=C(Nc1ccc(Cl)c(C(F)(F)F)c1)N1CCN(c2cc(-c3cn(-c4ccccc4)nc3-c3cccc(O)c3)ccn2)CC1,-1.78% (active),-39.4% (active),-65.4% (active),16.6%,-22.2% (active),4.83% (active),6.31% (active),-8.11% (active),-34.8% (active)
Cc1cc(C(NC(=O)C2CC3(CC(Nc4cccc5c4C(=O)N(C4CCC(=O)NC4=O)C5=O)C3)C2)c2ccc3c(c2)OC(F)(F)O3)c(O)c2ncccc12 (configuration not stated),11.5%,9.92% (active),28.5%,25.6%,8.12% (active),15.6%,36.6%,17.5%,-30.6% (active)
COc1ccc2c(c1)C(=O)N(C)C2C1c2c(cc3c(c2OC)OCO3)CCN1C (configuration not stated),56.3%,68.5%,-21.1% (active),23.9%,14.7%,27.5%,63.2%,15.9%,8.46% (active)
Fc1ccc(Nc2nnc(-c3c[nH]c4ccccc34)o2)cc1,47.2%,67.3%,89.8%,100%,49.9%,90.3%,98.5%,64.4%,32.6%
O=C(/C=C1\C(=O)N(Cc2ccccc2)c2ccccc21)c1cc2ccccc2oc1=O,40.3%,97.1%,107%,24.2%,29.8%,82.9%,113%,91.2%,29.6%
COc1cc2cc(C(=O)N3C[C@@H](CCl)c4c3cc(OC(=O)N(CCC(=O)N3CCN(C)CC3)[C@H]3CCSSC3)c3ccccc43)[nH]c2c(OC)c1OC,8.8% (active),-81.1% (active),-48.5% (active),-42.4% (active),-79.9% (active),-41.4% (active),-94.3% (active),-29% (active),-91.5% (active)
N#C/C(=C/c1ccc(Cl)cc1)c1nnc(NC(=O)c2ccc(-n3c(=O)[nH]c4ccccc4c3=O)cc2)s1,64.2%,40%,84.7%,73.8%,38%,46.4%,23.5%,23.6%,34.9%
COc1sc(/C=N/NC(=O)c2[nH]c3ccc(Br)cc3c2-c2ccccc2)cc1Cl,54.3%,-35.2% (active),-10.1% (active),-33.8% (active),-26.6% (active),-43.5% (active),-30.8% (active),-16.1% (active),-6.37% (active)
N/C(=N\c1nc2ccccc2s1)NC(=O)Nc1ccccc1F,31.1%,30.2%,-18.1% (active),43%,20.1%,10.2%,45.9%,22.6%,-12.3% (active)
COc1ccc(OC)c(Cn2cc(C#N)c(N)c2C(=O)c2ccc(Br)cc2)c1,35.6%,-86.3% (active),0.655% (active),31.2%,27.9%,24.3%,71.8%,40%,2.73% (active)
O=C(NC(=S)N1CCN(c2ncnc3c2cnn3-c2ccccc2)CC1)c1ccc(F)cc1,66.6%,86.2%,77.2%,76.6%,52.4%,55.1%,99.1%,79.7%,66.7%
O=c1[nH]c2ccccc2cc1CSc1ccccc1Nc1nccc(-c2ccc3c(c2)OCO3)n1,83.6%,67.6%,98.8%,93.2%,69.2%,93.2%,116%,99.3%,84.4%
Nc1cc2ccccc2c(=O)n1NC(=O)c1ccc(Br)cc1,94.8%,136%,103%,98.4%,74.6%,95.1%,97.5%,92.7%,-54.9% (active)
COc1ccc2nc(NC(=O)c3ccc(N(C)C)cc3)sc2c1,69%,58.7%,79.8%,91.8%,44.7%,79.8%,98.2%,57.8%,41.1%
Cc1ccc(C(=O)Nc2cc(-n3ccnc3C)cc(C(F)(F)F)c2)cc1C#Cc1cnc2cccnn12,0.344% (active),-22.7% (active),3.5% (active),12.6%,0.633% (active),-41.3% (active),-48.7% (active),3.67% (active),-20.6% (active)
COc1ccc(NC2=C(I)C(=O)C(C)=C(C)C2=O)cc1,-21.1% (active),81.4%,-72.4% (active),62.1%,-8.31% (active),-3.05% (active),118%,19.1%,-42.3% (active)
COc1ccc(-n2c(NC(=O)N3CCN(C)CC3)c(C#N)c3ccccc32)cc1,55.2%,57.7%,71.7%,69.2%,35.5%,48%,89%,34.1%,38.3%
CCCCNC(=S)Nc1ccc(OCc2nc3ccc(Cl)cc3[nH]2)cc1,22.2%,31.7%,29.4%,21.8%,6.29% (active),11.2%,3.65% (active),29.3%,3.25% (active)
COc1ccc2ccccc2c1/C=C1\SC(=Nc2ccc(O)cc2)NC1=O,36.4%,-22.6% (active),10.9%,35.4%,9.63% (active),2.32% (active),-0.301% (active),17.3%,-34.7% (active)
CN(C)c1nc(NCCNS(=O)(=O)c2ccc(C(=O)/C=C/c3ccccc3)cc2)nc(N2CCOCC2)n1,73.1%,94.3%,83.3%,-11.3% (active),-4.51% (active),-28.5% (active),89.4%,-11.1% (active),52.1%
O=C(c1ccc(Cl)cc1)C1[C@H](c2ccccc2Cl)[C@@H](c2ccccc2)NC12C(=O)Nc1ccc(Br)cc12 (some centres not stated),-83.4% (active),-95.1% (active),-93.4% (active),-84.1% (active),-48.7% (active),-98.9% (active),-94.2% (active),-51.8% (active),-83.2% (active)
Nc1nc(-c2ccccc2)c(N=Nc2ccc(Cl)cc2Cl)s1,25.4%,-47.2% (active),-51.7% (active),-59.7% (active),-28.9% (active),-80.6% (active),-87.7% (active),-70.8% (active),-63.3% (active)
